Laboratory results as given in the supplement of paper PMC10849652.
Targets with a hit are over-represented here; the source holds about 8,800 in all. About 0.5% of all pairs of compound and target were hits.

The targets below were run with COC(=O)N[C@@H](C)CNc1nccc(-c2cn(C(C)C)nc2-c2cc(Cl)cc(NS(C)(=O)=O)c2F)n1 [encorafenib] (assay: log2 fold change, soluble protein after heating vs DMSO (PISA); higher = thermal stabilisation; K562 lysate, 10 uM; active = over 0.2 and 3.5 SD of the protein, either way, in both replicates (recomputed)).
Summary of the method: (§1)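 K562 pellets were dounce-homogenised in PBS pH 7.4 containing 1 mM MgCl2, and the crude extract, at 1 mg/mL protein, was exposed to 10 μM compound for 30 min. Aliquots were heated for 3 min across 48°C-58°C, pooled, brought to 0.5% NP-40 at 4°C and spun at 21,000xg for 90 min, with the supernatant taken as soluble protein. TMTpro 16plex LC-MS/MS with equalised channel sums quantified that protein. Values are log-two fold changes in thermal stability relative to solvent controls, taken from duplicates.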

UniProt Q96RT1, sequence (Q96RT1 whole entry, looked up): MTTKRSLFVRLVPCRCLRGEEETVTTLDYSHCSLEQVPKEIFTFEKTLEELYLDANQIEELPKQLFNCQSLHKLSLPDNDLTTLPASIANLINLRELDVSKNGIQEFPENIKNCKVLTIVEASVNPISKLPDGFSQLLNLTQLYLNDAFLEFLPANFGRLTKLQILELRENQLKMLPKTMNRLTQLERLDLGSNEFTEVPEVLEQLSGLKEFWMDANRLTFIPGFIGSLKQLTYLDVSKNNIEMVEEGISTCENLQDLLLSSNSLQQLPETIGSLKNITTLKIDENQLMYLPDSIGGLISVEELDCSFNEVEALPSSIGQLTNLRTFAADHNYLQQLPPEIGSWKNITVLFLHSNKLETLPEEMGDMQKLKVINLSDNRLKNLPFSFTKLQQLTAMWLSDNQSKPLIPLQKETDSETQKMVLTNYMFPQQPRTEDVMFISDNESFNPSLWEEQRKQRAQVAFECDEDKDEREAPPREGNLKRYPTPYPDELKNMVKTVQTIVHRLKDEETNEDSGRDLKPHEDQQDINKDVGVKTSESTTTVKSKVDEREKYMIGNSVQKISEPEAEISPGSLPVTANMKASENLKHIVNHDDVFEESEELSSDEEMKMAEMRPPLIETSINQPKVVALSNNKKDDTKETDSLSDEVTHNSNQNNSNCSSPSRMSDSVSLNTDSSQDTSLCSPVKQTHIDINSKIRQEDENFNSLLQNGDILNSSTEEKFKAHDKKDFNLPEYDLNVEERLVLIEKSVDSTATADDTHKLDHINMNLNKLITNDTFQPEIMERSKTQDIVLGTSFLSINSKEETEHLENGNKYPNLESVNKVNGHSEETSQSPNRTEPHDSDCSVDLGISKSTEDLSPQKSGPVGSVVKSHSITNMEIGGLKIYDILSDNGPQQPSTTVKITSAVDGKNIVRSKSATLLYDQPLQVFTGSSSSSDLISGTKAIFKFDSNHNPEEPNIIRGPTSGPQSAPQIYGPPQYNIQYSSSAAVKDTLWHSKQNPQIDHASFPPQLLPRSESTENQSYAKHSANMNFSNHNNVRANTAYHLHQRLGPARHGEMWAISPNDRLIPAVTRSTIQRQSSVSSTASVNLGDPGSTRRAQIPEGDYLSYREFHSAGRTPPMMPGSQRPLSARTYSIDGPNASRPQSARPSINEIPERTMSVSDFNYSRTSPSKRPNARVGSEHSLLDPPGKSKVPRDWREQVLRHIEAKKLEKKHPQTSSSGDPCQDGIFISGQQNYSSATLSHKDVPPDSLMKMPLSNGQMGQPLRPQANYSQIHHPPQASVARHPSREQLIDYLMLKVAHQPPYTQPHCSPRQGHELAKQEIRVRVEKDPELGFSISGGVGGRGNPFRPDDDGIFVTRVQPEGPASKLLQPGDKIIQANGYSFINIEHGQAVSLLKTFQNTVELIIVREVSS
UniProt Q09472, sequence (Q09472 whole entry, looked up): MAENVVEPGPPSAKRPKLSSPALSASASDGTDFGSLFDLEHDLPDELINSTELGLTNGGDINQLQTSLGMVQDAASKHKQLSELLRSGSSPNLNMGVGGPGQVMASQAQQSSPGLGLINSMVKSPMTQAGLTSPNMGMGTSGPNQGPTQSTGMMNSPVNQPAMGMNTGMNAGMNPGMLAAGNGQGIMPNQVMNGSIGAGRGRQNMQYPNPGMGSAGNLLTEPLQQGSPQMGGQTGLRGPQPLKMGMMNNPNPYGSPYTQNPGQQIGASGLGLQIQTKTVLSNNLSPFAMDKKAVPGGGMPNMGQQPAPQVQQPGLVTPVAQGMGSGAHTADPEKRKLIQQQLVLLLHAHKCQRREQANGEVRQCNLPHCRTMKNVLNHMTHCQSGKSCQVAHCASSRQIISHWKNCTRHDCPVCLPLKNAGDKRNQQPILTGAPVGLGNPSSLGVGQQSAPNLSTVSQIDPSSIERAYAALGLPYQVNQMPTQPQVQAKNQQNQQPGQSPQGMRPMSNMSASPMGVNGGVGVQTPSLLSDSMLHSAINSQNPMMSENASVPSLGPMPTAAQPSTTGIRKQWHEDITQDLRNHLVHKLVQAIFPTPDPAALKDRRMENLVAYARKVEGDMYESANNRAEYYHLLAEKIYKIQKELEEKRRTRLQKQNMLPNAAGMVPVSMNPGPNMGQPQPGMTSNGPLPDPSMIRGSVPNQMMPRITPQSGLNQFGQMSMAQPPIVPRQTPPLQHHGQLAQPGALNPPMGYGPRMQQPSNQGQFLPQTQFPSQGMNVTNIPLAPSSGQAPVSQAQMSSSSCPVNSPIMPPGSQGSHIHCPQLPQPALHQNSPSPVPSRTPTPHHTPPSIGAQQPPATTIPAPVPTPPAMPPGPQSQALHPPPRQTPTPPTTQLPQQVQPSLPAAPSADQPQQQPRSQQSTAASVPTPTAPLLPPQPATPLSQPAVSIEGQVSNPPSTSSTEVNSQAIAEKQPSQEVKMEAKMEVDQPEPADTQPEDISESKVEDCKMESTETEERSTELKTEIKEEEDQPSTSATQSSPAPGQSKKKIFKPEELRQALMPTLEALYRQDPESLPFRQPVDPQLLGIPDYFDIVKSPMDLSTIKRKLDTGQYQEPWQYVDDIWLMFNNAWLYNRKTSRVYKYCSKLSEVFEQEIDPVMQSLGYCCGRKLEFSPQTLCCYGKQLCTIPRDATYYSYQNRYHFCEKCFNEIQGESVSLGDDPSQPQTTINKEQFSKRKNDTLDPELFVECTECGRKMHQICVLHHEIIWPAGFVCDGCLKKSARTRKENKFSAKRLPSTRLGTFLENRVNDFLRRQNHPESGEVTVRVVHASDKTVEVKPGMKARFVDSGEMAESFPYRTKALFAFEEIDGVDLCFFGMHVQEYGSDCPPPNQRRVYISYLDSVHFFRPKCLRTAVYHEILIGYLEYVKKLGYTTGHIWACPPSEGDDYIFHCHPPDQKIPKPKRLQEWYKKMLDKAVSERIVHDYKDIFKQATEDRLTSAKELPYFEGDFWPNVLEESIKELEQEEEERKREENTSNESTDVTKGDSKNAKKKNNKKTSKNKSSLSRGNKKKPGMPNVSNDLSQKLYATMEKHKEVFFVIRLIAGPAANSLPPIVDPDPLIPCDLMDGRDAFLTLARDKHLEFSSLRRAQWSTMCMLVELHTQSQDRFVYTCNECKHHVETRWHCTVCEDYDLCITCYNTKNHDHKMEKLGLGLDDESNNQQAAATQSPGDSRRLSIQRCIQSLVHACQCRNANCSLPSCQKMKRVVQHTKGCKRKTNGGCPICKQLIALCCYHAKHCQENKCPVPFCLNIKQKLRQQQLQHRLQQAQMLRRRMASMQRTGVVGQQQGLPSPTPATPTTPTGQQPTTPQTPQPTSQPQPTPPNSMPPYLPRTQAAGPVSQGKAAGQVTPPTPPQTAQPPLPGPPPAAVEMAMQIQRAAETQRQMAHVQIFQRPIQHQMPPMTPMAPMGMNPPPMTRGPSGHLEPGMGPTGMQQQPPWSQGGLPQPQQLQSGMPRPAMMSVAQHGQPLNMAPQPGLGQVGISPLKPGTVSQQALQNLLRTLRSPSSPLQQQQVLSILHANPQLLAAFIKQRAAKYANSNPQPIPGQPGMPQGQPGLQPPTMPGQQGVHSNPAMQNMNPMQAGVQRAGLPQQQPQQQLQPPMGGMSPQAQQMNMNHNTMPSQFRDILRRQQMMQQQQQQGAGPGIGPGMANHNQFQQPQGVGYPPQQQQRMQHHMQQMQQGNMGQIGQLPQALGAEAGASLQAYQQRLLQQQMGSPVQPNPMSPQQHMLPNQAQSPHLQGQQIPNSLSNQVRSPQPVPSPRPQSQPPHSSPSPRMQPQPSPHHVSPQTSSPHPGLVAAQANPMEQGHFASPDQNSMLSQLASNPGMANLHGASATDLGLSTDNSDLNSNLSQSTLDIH
UniProt Q9BPY3, sequence (Q9BPY3 whole entry, looked up): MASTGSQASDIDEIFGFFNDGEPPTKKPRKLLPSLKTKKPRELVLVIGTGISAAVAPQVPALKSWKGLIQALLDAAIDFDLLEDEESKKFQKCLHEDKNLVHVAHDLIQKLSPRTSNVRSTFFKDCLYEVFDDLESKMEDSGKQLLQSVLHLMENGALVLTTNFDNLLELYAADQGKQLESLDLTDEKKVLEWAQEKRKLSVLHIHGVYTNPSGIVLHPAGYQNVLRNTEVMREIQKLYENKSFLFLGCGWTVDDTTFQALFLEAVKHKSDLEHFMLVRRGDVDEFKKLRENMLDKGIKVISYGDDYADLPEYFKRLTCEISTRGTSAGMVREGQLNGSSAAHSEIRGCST
UniProt A6NHQ2, sequence (A6NHQ2 whole entry, looked up): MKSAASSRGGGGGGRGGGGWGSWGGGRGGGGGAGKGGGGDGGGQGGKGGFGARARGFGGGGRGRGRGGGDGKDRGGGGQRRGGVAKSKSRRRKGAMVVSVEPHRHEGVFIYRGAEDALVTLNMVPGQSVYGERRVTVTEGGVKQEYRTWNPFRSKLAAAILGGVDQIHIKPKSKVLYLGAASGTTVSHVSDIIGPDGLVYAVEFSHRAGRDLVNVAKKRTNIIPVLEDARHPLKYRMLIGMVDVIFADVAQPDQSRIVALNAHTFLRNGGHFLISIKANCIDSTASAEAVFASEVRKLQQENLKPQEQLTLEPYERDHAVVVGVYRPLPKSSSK
UniProt Q9NX74, sequence (Q9NX74 whole entry, looked up): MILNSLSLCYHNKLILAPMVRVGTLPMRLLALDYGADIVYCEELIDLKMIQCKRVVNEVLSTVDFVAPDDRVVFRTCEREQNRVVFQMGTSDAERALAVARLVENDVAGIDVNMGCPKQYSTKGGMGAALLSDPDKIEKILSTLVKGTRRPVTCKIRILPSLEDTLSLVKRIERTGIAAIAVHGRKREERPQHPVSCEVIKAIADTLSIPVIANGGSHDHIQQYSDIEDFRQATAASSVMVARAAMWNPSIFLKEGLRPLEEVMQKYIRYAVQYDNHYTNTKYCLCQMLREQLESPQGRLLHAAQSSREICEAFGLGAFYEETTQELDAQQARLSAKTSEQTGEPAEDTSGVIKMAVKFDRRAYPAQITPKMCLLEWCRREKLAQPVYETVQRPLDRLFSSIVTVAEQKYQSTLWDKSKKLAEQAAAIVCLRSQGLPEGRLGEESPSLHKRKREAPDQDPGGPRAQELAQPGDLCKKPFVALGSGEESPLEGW
UniProt Q9NPA8, sequence (Q9NPA8 whole entry, looked up): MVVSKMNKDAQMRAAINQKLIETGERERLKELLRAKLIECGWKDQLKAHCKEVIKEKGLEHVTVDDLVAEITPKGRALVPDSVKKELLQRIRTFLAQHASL

| Target | log2 fold change |
| --- | --- |
| FARSA (UniProt Q9Y285) | -0.02 (inactive) |
| FECH isoform 2 (UniProt P22830) | -0.064 (inactive) |
| EBP (UniProt Q15125) | 0.005 (inactive) |
| EP300 (UniProt Q09472) | 0.031 (inactive) |
| EP400 isoform 5 (UniProt Q96L91) | -0.028 (inactive) |
| ESRRA (UniProt P11474) | 0.048 (inactive) |
| DUS2 (UniProt Q9NX74) | -0.027 (inactive) |
| GCLM (UniProt P48507) | -0.003 (inactive) |
| GGT7 (UniProt Q9UJ14) | 0.078 (inactive) |
| EMP3 (UniProt P54852) | -0.016 (inactive) |
| FANCI (UniProt Q9NVI1) | 0.002 (inactive) |
| FAM118B (UniProt Q9BPY3) | 0.026 (inactive) |
| GFPT1 (UniProt Q06210) | -0.012 (inactive) |
| FKBP1A (UniProt P62942) | 0.005 (inactive) |
| EDARADD (UniProt Q8WWZ3) | 0.013 (inactive) |
| FIBP (UniProt O43427) | 0.036 (inactive) |
| EHD2 (UniProt Q9NZN4) | 0.001 (inactive) |
| FADS1, A0A0A0MR51 | -0.055 (inactive) |

| Target | log2 fold change |
| --- | --- |
| GALNT2 (UniProt Q10471) | 0.048 (inactive) |
| FASTKD5 (UniProt Q7L8L6) | 0.064 (inactive) |
| FBLL1 (UniProt A6NHQ2) | 0.042 (inactive) |
| DTWD1 (UniProt Q8N5C7) | -0.044 (inactive) |
| GGA2 (UniProt Q9UJY4) | 0.002 (inactive) |
| FYB1 isoform 3 (UniProt O15117) | -0.005 (inactive) |
| DYRK1A (UniProt Q13627) | 0.024 (inactive) |
| DUS3L (UniProt Q96G46) | 0.091 (inactive) |
| ERI1 (UniProt Q8IV48) | 0.025 (inactive) |
| FBXO9 (UniProt Q9UK97) | 0.078 (inactive) |
| ERBIN isoform 8 (UniProt Q96RT1) | 0.013 (inactive) |
| ENY2 (UniProt Q9NPA8) | 0.004 (inactive) |
| EEF1AKNMT (UniProt Q8N6R0) | 0.005 (inactive) |
| EEF1A1, A0A087WVQ9 | 0.011 (inactive) |
| ETHE1 (UniProt O95571) | 0.008 (inactive) |
| FBXO22 (UniProt Q8NEZ5) | -0.014 (inactive) |
| FASTKD2 (UniProt Q9NYY8) | -0.016 (inactive) |
| FBXO30 (UniProt Q8TB52) | 0.036 (inactive) |

These targets were tested with COC(=O)[C@H](CCSC)NC(=O)C1=C(C=C(C=C1)NC[C@H](CS)N)C2=CC=CC=C2 in the same assay as above.
Summary of the method: as §1

| Target | log2 fold change |
| --- | --- |
| FARSA (UniProt Q9Y285) | 0.098 (inactive) |
| FECH isoform 2 (UniProt P22830) | -0.091 (inactive) |
| EBP (UniProt Q15125) | -0.016 (inactive) |
| EP300 (UniProt Q09472) | 0.105 (inactive) |
| EP400 isoform 5 (UniProt Q96L91) | 0.068 (inactive) |
| ESRRA (UniProt P11474) | -0.072 (inactive) |
| DUS2 (UniProt Q9NX74) | 0.352 (active) |
| GCLM (UniProt P48507) | -0.004 (inactive) |
| GGT7 (UniProt Q9UJ14) | -0.065 (inactive) |
| EMP3 (UniProt P54852) | 0.022 (inactive) |
| FANCI (UniProt Q9NVI1) | 0.052 (inactive) |
| FAM118B (UniProt Q9BPY3) | -0.048 (inactive) |
| GFPT1 (UniProt Q06210) | 0.134 (inactive) |
| FKBP1A (UniProt P62942) | -0.061 (inactive) |
| EDARADD (UniProt Q8WWZ3) | -0.072 (inactive) |
| FIBP (UniProt O43427) | 0.094 (inactive) |
| EHD2 (UniProt Q9NZN4) | 0.246 (inactive) |
| FADS1, A0A0A0MR51 | 0.03 (inactive) |

| Target | log2 fold change |
| --- | --- |
| GALNT2 (UniProt Q10471) | -0.047 (inactive) |
| FASTKD5 (UniProt Q7L8L6) | 0.135 (inactive) |
| FBLL1 (UniProt A6NHQ2) | 0.056 (inactive) |
| DTWD1 (UniProt Q8N5C7) | -0.046 (inactive) |
| GGA2 (UniProt Q9UJY4) | 0.01 (inactive) |
| FYB1 isoform 3 (UniProt O15117) | -0.035 (inactive) |
| DYRK1A (UniProt Q13627) | 0.002 (inactive) |
| DUS3L (UniProt Q96G46) | -0.024 (inactive) |
| ERI1 (UniProt Q8IV48) | 0.118 (inactive) |
| FBXO9 (UniProt Q9UK97) | -0.042 (inactive) |
| ERBIN isoform 8 (UniProt Q96RT1) | -0.029 (inactive) |
| ENY2 (UniProt Q9NPA8) | -0.003 (inactive) |
| EEF1AKNMT (UniProt Q8N6R0) | 0.076 (inactive) |
| EEF1A1, A0A087WVQ9 | 0.115 (inactive) |
| ETHE1 (UniProt O95571) | 0.037 (inactive) |
| FBXO22 (UniProt Q8NEZ5) | -0.006 (inactive) |
| FASTKD2 (UniProt Q9NYY8) | -0.004 (inactive) |
| FBXO30 (UniProt Q8TB52) | 0.1 (inactive) |
